From PubChem BioAssay
In the library only some 5.4% were active in any assay of this set; here they are far more common.
RORgamma inh = qHTS for inhibitors of ROR gamma transcriptional activity; Drosophila S2 Gal4-RORgamma UAS-luciferase reporter, 20 h; Potency, µM (series often up to 53.6 µM), actives largely listed as inhibitors; actives 5.4% (n = 310,000); AID 2551, 2010; further: nearly all actives have a fitted effect of over 60% in size
Target sequence (P51450 whole entry, looked up, the tested form may be a part): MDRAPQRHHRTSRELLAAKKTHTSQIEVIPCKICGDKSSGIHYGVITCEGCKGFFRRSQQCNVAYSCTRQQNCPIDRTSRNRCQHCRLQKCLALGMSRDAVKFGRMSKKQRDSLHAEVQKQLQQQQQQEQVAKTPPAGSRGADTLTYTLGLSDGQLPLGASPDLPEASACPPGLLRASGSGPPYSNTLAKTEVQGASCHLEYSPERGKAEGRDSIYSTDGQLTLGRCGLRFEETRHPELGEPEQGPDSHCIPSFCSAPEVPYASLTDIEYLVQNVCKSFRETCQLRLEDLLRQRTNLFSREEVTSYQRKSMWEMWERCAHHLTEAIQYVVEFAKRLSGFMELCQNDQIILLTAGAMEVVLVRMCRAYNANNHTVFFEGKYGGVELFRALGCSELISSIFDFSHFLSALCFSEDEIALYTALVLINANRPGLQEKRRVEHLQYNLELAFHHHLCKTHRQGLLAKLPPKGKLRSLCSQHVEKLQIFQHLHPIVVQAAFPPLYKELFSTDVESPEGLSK
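ROR gamma transcriptional activity was tracked as Gal4-UAS luciferase output in stably transfected Drosophila Schneider cells, with compound added 1 hr before 700 uM copper sulfate induction and a 20 hr ambient-temperature incubation.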
Gal4-VP16 FLuc = VP16 counterscreen qHTS for inhibitors of ROR gamma transcriptional activity. Drosophila S2 Gal4-VP16 UAS-luciferase, luminescence, 20 h. Potency, µM (doses to about 53.6 µM), most hits filed as inhibitors. actives 3.5% (n = 310,000). AID 2546, 2010;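 further: Gal4-VP16 expression switched on by copper sulfate through the metallothionein promoter; nearly all actives have a fitted effect of over 50% in size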
p53 reactivator = qHTS assay for re-activators of p53 using a Luc reporter; Potency, µM (top dose mostly 92.2 µM), most hits filed as activators; actives 0.063% (n = 320,000); AID 504706, 2011; H1299 p53-A138V BP100-luciferase reporter, luminescence, 24 h; further: nearly all actives have a fitted effect of over 45% in size
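H1299 (p53-null), stable ts p53-A138V + BP100-Luc; 1000 cells/well, Opti-MEM/10% FBS; cpd 4 pt, 1:5; 24 h, 37 deg C, 5% CO2; detection reagent 10 min RT; luminescence.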
Six1-Eya2 inh = qHTS Assay for Inhibitors of the Six1/Eya2 Interaction | Homeobox protein SIX1 (Homo sapiens) + Protein phosphatase EYA2 (Homo sapiens), … | AlphaScreen GST-Six1/His-Eya2 binding, biochemical; active compounds read low | activity change, % (test concentration not listed) | actives 0.56% (n = 360,000); in the data active means activity change below about -65%; inconclusive means mostly about -30% to -63%
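AlphaScreen luminescence read after one hour at 37 °C in darkness. Pin-transferred compounds met GST-Six1 and His-Eya2 protein (5X stock 250 nM/500 nM) plus glutathione donor and Ni-chelate acceptor beads (5X, 50 ug/mL).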
CtBP-E1A inh = qHTS Assay for Inhibitors of the CtBP/E1A Interaction. activity change, % (test concentration not listed). actives 0.49% (n = 340,000). CtBP / adenovirus E1A interaction (AlphaScreen). AlphaScreen GST-E1A/His-CtBP binding, 1536-well; active compounds read low; in the data active means activity change below about -65%; inconclusive means mostly about -30% to -63%
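In 5 uL wells, 23 nL compound meets equimolar GST-E1A and His-CtBP (5X stock 125 nM each) for 2 h, 37 °C. Beads (5X, 50 ug/mL) then 1 h, 37 °C, dark.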
Of the large screens only hits and unclear results are named; the others gave an inactive call. Unless noted, the call rests on the fitted dose curve; in most records, active means well fitted curve in the direction sought with a large enough effect; inconclusive means small, poorly fitted or top-dose-only effect, or another doubt; inactive means no such curve, though single readings can be large; an effect the other way counts as inactive or inconclusive.

COc1ccccc1NS(=O)(=O)c1cc(C(=O)N2CC(C)CC(C)C2)ccc1C (configuration not stated)	none
O=C(O)CC(NC(=S)NCc1ccccc1)C(=O)O (configuration not stated)	RORgamma inh 16µM, Gal4-VP16 FLuc 11µM
Oc1ccc(Br)cc1-c1ccn[nH]1	RORgamma inh 2.8µM, Gal4-VP16 FLuc 6.3µM
Cc1ccc(NC(=S)Nc2cc(C(=O)O)ccc2N2CC3CC(C2)c2cccc(=O)n2C3)cc1C (configuration not stated)	RORgamma inh 5.01µM, Gal4-VP16 FLuc 20µM
O=C(Nc1ccc(NC(=O)C2CC2)nc1)c1cnccn1	none (no result: CtBP-E1A inh)
Nc1ccc(C(=O)N/N=C\c2cc(N=Nc3cccc4ccccc34)ccc2O)cc1	RORgamma inh 1.6µM, Gal4-VP16 FLuc 5.6µM, CtBP-E1A inh inconclusive
Cc1cccc(-n2c(O)c(/C=N/NC(=O)c3ccccc3Cl)c3ccccc3c2=O)n1	RORgamma inh 6.3µM, Gal4-VP16 FLuc 4.5µM
Cc1cccn2c(Nc3ccccc3)c(-c3ccccn3)nc12	RORgamma inh 3.2µM, Gal4-VP16 FLuc 5µM
NNC(=O)c1cc(-c2ccco2)[nH]n1	none (no result: CtBP-E1A inh)
CCn1c(NC(C)=O)nc2ccccc21	RORgamma inh inconclusive, Gal4-VP16 FLuc inconclusive
CC(NC(=O)Nc1ccccc1F)C(C)(C)C (configuration not stated)	none (no result: CtBP-E1A inh)
O=C(N/N=C/c1cc([N+](=O)[O-])ccc1O)c1cc(-c2ccccc2)nc2ccccc12	RORgamma inh 3.2µM, Gal4-VP16 FLuc 4µM, p53 reactivator inconclusive, Six1-Eya2 inh inconclusive
COc1ccc(OCCn2cc(/C=N/NC(=O)c3ccncc3)c3ccccc32)cc1	RORgamma inh 5.01µM, Gal4-VP16 FLuc 8.91µM
CN1CCN(NC(=S)NC(C)(C)CC(C)(C)C)CC1	RORgamma inh 6.3µM, Gal4-VP16 FLuc 18µM
Cc1ccc(S(=O)(=O)NC(=O)C2(C)CCN2C(=O)c2ccccc2CCc2ccccc2)nc1 (configuration not stated)	none (no result: RORgamma inh, Gal4-VP16 FLuc, p53 reactivator)
O=C(Cn1cnc2c(nnn2Cc2ccccc2F)c1=O)NCC1CCCO1 (configuration not stated)	none
CC(=O)c1c(C)[nH]c(C(=O)OCc2ccccc2F)c1C	RORgamma inh inconclusive
O=C(Nc1ccc(Cl)cc1)N1CCCC(Cn2cccc2)C1 (configuration not stated)	none
CC(=O)NCCNc1nc(-c2ccccc2C)nc2ccccc12	none (no result: p53 reactivator, Six1-Eya2 inh, CtBP-E1A inh)
CC1CCC(C(C)C)C(OC(=O)C[n+]2cc(-c3ccc(Cl)cc3)n3c2CCC3)C1 (configuration not stated)	Gal4-VP16 FLuc inconclusive
CCc1cc2c(=O)c(-c3ccc4c(c3)OCCO4)c(C)oc2cc1OS(C)(=O)=O	Gal4-VP16 FLuc 20µM, p53 reactivator inconclusive
CCCn1c(NC(=O)c2ccc(Cl)c(S(=O)(=O)N3CCCC3)c2)nc2ccccc21	RORgamma inh 1.6µM, Gal4-VP16 FLuc 3.5µM, p53 reactivator inconclusive
Cc1cccc(-n2ccnc2SCC(=O)Nc2nccs2)c1C	RORgamma inh inconclusive
N#CCCN1CCCN(CCC#N)CCN(CCC#N)CCCN(CCC#N)CC1	none
CN1CCN(c2cc(C(F)(F)F)nc(-c3ccccn3)n2)CC1	none
COc1cc(NC(C)=O)c2ncccc2c1[N+](=O)[O-]	RORgamma inh 4µM, Gal4-VP16 FLuc inconclusive
CCc1nnc(N/N=C/c2ccccc2Cl)n1N	RORgamma inh inconclusive, Gal4-VP16 FLuc inconclusive
CC1=NN(C(=O)COc2ccccc2)C(O)(c2cccnc2)C1 (configuration not stated)	none (no result: CtBP-E1A inh)
CC(C)(C)N1NC2(CCCCC2)NC1=S	none
N#Cc1ccc(CS(=O)(=O)c2nnnn2-c2ccccc2)cc1	RORgamma inh inconclusive (no result: p53 reactivator, Six1-Eya2 inh, CtBP-E1A inh)
CCn1c([N+](=O)[O-])nc2c1c(=O)[nH]c(=O)n2C	RORgamma inh 0.56µM, Gal4-VP16 FLuc 18µM (no result: CtBP-E1A inh)
CC1=C2C(=CO[C@H](C)[C@H]2C)C(=O)C(C(=O)O)=C1O	none (no result: p53 reactivator, Six1-Eya2 inh, CtBP-E1A inh)
Cc1ccc(C(=O)OC(C)C(=O)c2cc(C)c(C)cc2C)o1 (configuration not stated)	none
CCOc1ccc(-n2c(O)c(/C=N/NC(=O)C3COc4ccccc4O3)c3ccccc3c2=O)cc1 (configuration not stated)	RORgamma inh 3.2µM, Gal4-VP16 FLuc 4.5µM
COc1cc2cc(-c3ccc(O)cc3O)nc(C)c2cc1OC	Six1-Eya2 inh inconclusive, CtBP-E1A inh -86
O=C(Nc1nccs1)c1ccc(Cl)s1	RORgamma inh 10µM, p53 reactivator inconclusive
CCCNC(=O)N(C)C[C@H]1Oc2ncc(C#CCc3ccccc3)cc2C(=O)N([C@H](C)CO)C[C@H]1C	none (no result: RORgamma inh, Gal4-VP16 FLuc, p53 reactivator)
COc1ccc(NC(=O)C2(C)CCCN2C(=O)C(C)C)cc1OC (configuration not stated)	none (no result: RORgamma inh, Gal4-VP16 FLuc, p53 reactivator)
C/C(CC(=O)Nc1ccc(Cl)cc1C(F)(F)F)=N\NC(N)=S	RORgamma inh 13µM, Gal4-VP16 FLuc inconclusive
CCOC(=O)c1ccc(NC(=S)NCCc2ccc(F)cc2)cc1	RORgamma inh 10µM, Gal4-VP16 FLuc inconclusive
Cc1ccc(Cl)cc1NC(=S)N/N=C/c1cccc2ccccc12	RORgamma inh 0.79µM, Gal4-VP16 FLuc 2.5µM
CC(NC(=O)CNC(=O)c1ccccc1Br)c1cccs1 (configuration not stated)	none (no result: RORgamma inh, Gal4-VP16 FLuc)
O=C(CSc1nc(-c2ccco2)cc(C(F)(F)F)n1)Nc1ccc(C(=O)N2CCCCC2)cc1	RORgamma inh inconclusive, Gal4-VP16 FLuc 4.5µM
O=C(O)C1CCC(Cn2c(SCc3cc(=O)n4cc(Cl)ccc4n3)nc3ccsc3c2=O)CC1 (configuration not stated)	none (no result: CtBP-E1A inh)
Cc1cc(N2CCCC2=O)cc(C)c1S(=O)(=O)NCCOc1ccc(C(C)(C)C)cc1	RORgamma inh inconclusive, Gal4-VP16 FLuc 3.2µM
Cc1ccc2c(c1)[nH]c1c(N3CCN(Cc4ccccc4)CC3)ncnc12	RORgamma inh inconclusive, Gal4-VP16 FLuc 3.16µM
N#CC(c1ccc(O)cc1)N1CCN(C(C#N)c2ccc(O)cc2)CC1 (configuration not stated)	none (no result: RORgamma inh, Gal4-VP16 FLuc, p53 reactivator)
COc1ccc(/C=N/Nc2ncnc(Cl)c2N)cc1OC	RORgamma inh inconclusive, Gal4-VP16 FLuc inconclusive
CCNc1cc2n(c(=O)n1)CCc1cc(OC)c(OC)cc1-2	Six1-Eya2 inh inconclusive
Fc1cc2[nH]c(=S)[nH]c2c(Br)c1N1CCSCC1	RORgamma inh 11.2µM, p53 reactivator inconclusive
CC1=C(C(=O)OC(C)C)C(c2c[nH]c3ccccc23)n2ncnc2N1 (configuration not stated)	none
C=CCOC(=O)/C=C/C(=O)NC(N)=O	RORgamma inh 20µM, Gal4-VP16 FLuc inconclusive (no result: CtBP-E1A inh)
O=C(O)C1CC(CCCP(=O)(O)O)CCN1 (configuration not stated)	none (no result: p53 reactivator, Six1-Eya2 inh, CtBP-E1A inh)
O=[N+]([O-])c1cc([N+](=O)[O-])c(Oc2ccc(Cl)c3cccnc23)cc1NN1CCCCC1	RORgamma inh 6.3µM, Gal4-VP16 FLuc inconclusive
CNC(=S)N/N=C/c1cn(CCOc2cccc(OC)c2)c2ccccc12	RORgamma inh 1µM, Gal4-VP16 FLuc 5µM, Six1-Eya2 inh inconclusive
CN(C)CCn1c(NC(=O)c2ccc(Cl)cc2)nc2ccccc21	RORgamma inh 1.1µM, Gal4-VP16 FLuc 1.4µM
COc1ccccc1NC(=O)c1ccc(Br)c(S(=O)(=O)N2CCCC2)c1	none
Cc1cccc(C(=O)N2CCNC(=O)C2CC(=O)Nc2cccc(Cl)c2)c1 (configuration not stated)	none
Cc1ccc(O)c(-c2cc(-c3ccccc3C)[nH]n2)c1	RORgamma inh 11µM, Gal4-VP16 FLuc 11µM, p53 reactivator inconclusive
